In PubChem BioAssay (EPA / NIEHS):
Activity calls are given as the source filed them. How the source made its calls: active means hit-call score of the fitted dose curve at least 0.9, where 1 is the maximum; inactive means score below 0.9.

Read-out: Interleukin-1 alpha (IL1a), IL1A (gene 3552)
Experiment: BSK_BE3C_IL1a: BioMAP Diversity Plus: BE3C Assay for Interleukin-1 alpha (IL1a) Biomarker Activity (AID 2283016)
Details: primary human bronchial epithelial cells; actives raise or lower the signal
Description: BSK_BE3C is a cell-based, multiplexed-readout assay that uses bronchial epithelial cell, a human lung primary cell, with measurements taken at 24 hours after chemical dosing in a 96-well plate.BSK_BE3C_IL1a is an assay component measured in the BSK_BE3C assay. It measures IL-1a antibody related to regulation of gene expression using ELISA technology.Data from the assay component BSK_BE3C_IL1a was analyzed into 1 assay endpoint. This assay endpoint, BSK_BE3C_IL1a, was analyzed with bidirectional fitting relative to DMSO as the negative control and baseline of activity. Using a type of binding reporter, gain or loss-of-signal activity can be used to understand changes in the signaling as they relate to the gene IL1A. Furthermore, this assay endpoint can be referred to as a primary readout, because this assay has produced multiple assay endpoints where this one serves a signaling function. To generalize the intended target to other relatable targets, this assay endpoint is annotated to the cytokine intended target family, where the subfamily is interleukins.
The levels of cell surface (or secreted, indicated by the prefix "s") biomarker endpoints were measured by ELISA. Overt cytotoxicity to cells in confluent adherent cultures (all systems other than the BT system) was assessed by measuring total protein levels using sulforhodamine B (SRB) staining in parallel cultures at the time of biomarker measurements, indicated as SRB endpoints. For proliferation assays for adherent cell types, individual cell types are cultured at sub-confluence and relative cell numbers quantified by SRB staining at time points optimized for each system (48 h: 3C and CASM3C systems; 72 h: BT and HDF3CGF systems; 96 h: SAg system). SRB was performed by staining cells with 0.1% SRB after fixation with 10% TCA and reading wells at 560 nm.Viability and proliferation of PBMC (T cells) was quantified by Alamar Blue reduction for the SAg and BT systems. For PBMC viability (referred to as PBMC Cytotoxicity within the assay endpoint names), cells were plated (75,000/well in a 96-well plate) and then chemical samples added for 1 h before addition of activators, SEB and TSST-1 (20 ng/mL final concentration each). Cells were incubated for 90 h. Then, Alamar Blue (20 uL/well) (Invitrogen, Cat DAL1100) was added for 6 h, and the plates were read with a fluorescence microplate reader at 546/580 nm (excitation/emission). For PBMC proliferation, cells were plated and activated as above but incubated for only 16 h prior to addition of Alamar Blue. Plates were read after 6 h.

Structure (SMILES) | AC50 | outcome
CCc1cc(SCc2sc(-c3ccc(C(F)(F)F)cc3)nc2CN2CCN(c3ccc(OC)cc3)CC2)ccc1OCC(=O)O | 7 µM (active) | –
CCCN(C1CCN(C(=O)C2CCNCC2)CC1)[C@@H]1CCc2ccc(OC)cc2C1 | – | inactive
C[C@](N)(Cc1ccc(O)c(O)c1)C(=O)O | – | inactive
CC(=O)OCCC(C)C | – | inactive
CCCCC(CC)COC(=O)CCCCCCCCC(=O)OCC(CC)CCCC (stereo not given) | – | inactive
C1=CCCC=CCCC=CCC1 | – | inactive
CCCCCCc1ccc(O)cc1O | 33 µM (active) | –
CC(C)(O)c1coc(S(=O)(=O)NC(=O)Nc2c3c(cc4c2CCC4)CCC3)c1 | – | inactive
COC(=O)CC(=O)OC | – | inactive
CCN(C(=O)c1cc(C)cc(OC[C@H](C)Nc2ccncc2)c1)C(C)C | – | inactive
CCCCCCCCCCCCCCCO | – | inactive
COCCOc1cc2cc(C(=O)NC3CCN(C(C)C)CC3)n(CC(=O)Nc3ccc(Cl)cn3)c2cn1 | – | inactive
O=C(OC[C@H]1O[C@@H](OC(=O)c2cc(O)c(O)c(OC(=O)c3cc(O)c(O)c(O)c3)c2)[C@H](OC(=O)c2cc(O)c(O)c(OC(=O)c3cc(O)c(O)c(O)c3)c2)[C@@H](OC(=O)c2cc(O)c(O)c(OC(=O)c3cc(O)c(O)c(O)c3)c2)[C@@H]1OC(=O)c1cc(O)c(O)c(OC(=O)c2cc(O)c(O)c(O)c2)c1)c1cc(O)c(O)c(OC(=O)c2cc(O)c(O)c(O)c2)c1 | 7.85 µM (active) | –
COCCOCCOCCOC | – | inactive
CCOc1cccc(-n2cc(C(=O)N3CCN(c4cc(C(=O)O)c5ccccc5c4)CC3)nc2-c2ccc(C)cc2)c1 | 29.2 µM (active) | –
CCCCCCCCO | – | inactive
CC(C)=CCCC(C)CCO (stereo not given) | – | inactive
COC(=O)c1ccccc1O | – | inactive
CC[C@H]1CC[C@H](NCc2cc3c(cc2OC)[C@H]2C[C@H]2C(=O)N3C)[C@H](c2ccccc2)N1 | – | inactive
CC1(C)C(=O)N(Br)C(=O)N1Br | – | inactive

Structure (SMILES) | AC50 | outcome
CNCc1ccc(NC(=O)c2c[nH]c3c2C(=O)CCC3)cc1 | – | inactive
Cc1ccc(S(=O)(=O)O)cc1C | – | inactive
CCOC(=O)CC(CC(=O)OCC)(OC(C)=O)C(=O)OCC | – | inactive
Cn1c(=O)cc(Oc2ccc(F)cc2F)c2cnc(NCC(C)(C)O)nc21 | – | inactive
Cc1ccc(C)c(O)c1 | – | inactive
Cc1[nH]cnc1C[C@H]1CCc2c(C)c3ccccc3n2C1=O | – | inactive
CC[C@H]1OC(=O)[C@H](C)[C@@H](O[C@H]2C[C@@](C)(OC)[C@@H](O)[C@H](C)O2)[C@H](C)[C@@H](O[C@@H]2O[C@H](C)C[C@H](N(C)C)[C@H]2O)[C@](C)(O)C[C@@H](C)C(=O)[C@H](C)[C@@H](O)[C@]1(C)O | – | inactive
Nc1cccc(N)c1 | – | inactive
O=C(CCCCCCCCc1cccnc1)N1CCC(C=C(c2ccccc2)c2ccccc2)CC1 | 27.3 µM (active) | –
CCOC(=O)COc1ccc2c(c1)CC(NCC(O)c1cccc(Cl)c1)CC2 (stereo not given) | – | inactive
O=C(O)c1cccc(Oc2ccccc2)c1 | – | inactive
COc1cccc(-c2ccc(/C=C\CN3CCCCCC3)cc2Cl)c1 | 29 µM (active) | –
Nc1nc2ncc(CNc3ccc(C(=O)N[C@@H](CCC(=O)O)C(=O)O)cc3)nc2c(=O)[nH]1 | – | inactive
CC[C@H](C)C(=O)O[C@H]1C[C@@H](C)C=C2C=C[C@H](C)[C@H](CC[C@@H]3C[C@@H](O)CC(=O)O3)[C@H]21 | 33.6 µM (active) | –
O=C1OC(=O)C2C3C=CC(C3)C12 (stereo not given) | – | inactive
Cc1c(-c2cccnc2)c2ccccc2n1CCCCC(=O)O | – | inactive
CNS(=O)(=O)c1cc(C(=O)N2CCC(CCN3C4CCC3CC(n3c(C)nc5ccccc53)C4)(c3cccc(F)c3)CC2)c(Cl)cc1F (stereo not given) | – | inactive
O=P(OC(CCl)CCl)(OC(CCl)CCl)OC(CCl)CCl | – | inactive
CC(C)CCCCCCOC(=O)c1ccc(C(=O)OCCCCCCC(C)C)c(C(=O)OCCCCCCC(C)C)c1 | – | inactive
O=C(NS(=O)(=O)/C=C/c1ccccc1)c1ccc(F)cc1Cl | – | inactive
